Test results published in the supplement of paper PMC9262897, “Low-cost anti-mycobacterial drug discovery using engineered E. coli” (Nature Communications, 2022).
Where a name gives a salt, the structure may show the parent alone. ± gives the standard deviation of the averaged measurements.

Key:
Assay in all cases: growth (OD600 after 10 h); higher = more growth (less inhibition)
[1] = system: E. coli TESEC Alr+ wild-type control; details: compound 0.1 mM; raw OD600 reference: median of DMSO wells 0.241, cell-free background 0.041
Description: (§1)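 TESEC Mtb Alr E. coli, or the Alr+ wild-type control, in 384-well plates with Prestwick library compounds at 0.1 mM and 1% DMSO, across arabinose induction levels of 1E3 to 1E7 nM. Growth is read as OD600 after 10 h at 37 °C in triplicate biological replicates.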

E. coli TESEC Mtb Alr [2] = details: compound 0.1 mM
Description: as §1

E. coli TESEC Mtb Asd = details: compound 0.1 mM
Description: (§2)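 TESEC E. coli strains in which the native enzyme is deleted and replaced by arabinose-inducible Mtb Asd, DapB, CysH or TrpD, each grown in its selective medium. Strains were screened against the Prestwick library at 0.1 mM and 1% DMSO in 384-well format at low and high arabinose induction. Growth is read as OD600 after 10 h in triplicate.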

E. coli TESEC Mtb DapB = details: compound 0.1 mM
Description: as §2

E. coli TESEC Mtb Alr [3] = details: compound 0.1 mM; remark: listed apart in the source
Description: (§3)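 TESEC Mtb Alr E. coli (ΔaraC ΔtolC ΔentC Δalr ΔdadX, arabinose-inducible Mtb Alr) or the Alr+ wild-type control strain, grown in defined M9-fructose medium without D-alanine in 96-well plates with Prestwick library compounds at 0.1 mM and 1% DMSO. Low Alr induction is 0.1 µM arabinose and high induction is 10 mM arabinose.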

[4] = system: E. coli TESEC Alr+ wild-type control; details: compound 0.1 mM; raw OD600 reference: median of DMSO wells 0.49, cell-free background 0.052
Description: as §3

[5] = arabinose 1000 nM, raw OD600 reference: median of DMSO wells 0.294, cell-free background 0.041
[6] = arabinose 10000 nM, raw OD600 reference: median of DMSO wells 0.264, cell-free background 0.041
[7] = arabinose 100000 nM, raw OD600 reference: median of DMSO wells 0.201, cell-free background 0.041
[8] = arabinose 1000000 nM, raw OD600 reference: median of DMSO wells 0.193, cell-free background 0.041
[9] = arabinose 10000000 nM, raw OD600 reference: median of DMSO wells 0.146, cell-free background 0.041
[10] = arabinose induction (level): High, raw OD600 reference: median of DMSO wells 0.331, cell-free background 0.041
[11] = arabinose induction (level): Low, raw OD600 reference: median of DMSO wells 0.417, cell-free background 0.041
[12] = arabinose induction (level): High, raw OD600 reference: median of DMSO wells […], cell-free background 0.041
[13] = arabinose induction (level): Low, raw OD600 reference: median of DMSO wells 0.227, cell-free background 0.041
[14] = arabinose 100 nM, raw OD600 reference: median of DMSO wells 0.413, cell-free background 0.052
[15] = arabinose 10000000 nM, raw OD600 reference: median of DMSO wells […], cell-free background 0.052

Compound	growth [1]	growth (E. coli TESEC Mtb Alr [2]; [5])	growth (E. coli TESEC Mtb Alr [2]; [6])	growth (E. coli TESEC Mtb Alr [2]; [7])	growth (E. coli TESEC Mtb Alr [2]; [8])	growth (E. coli TESEC Mtb Alr [2]; [9])	growth (E. coli TESEC Mtb Asd; [10])	growth (E. coli TESEC Mtb Asd; [11])	growth (E. coli TESEC Mtb DapB; [12])	growth (E. coli TESEC Mtb DapB; [13])	growth (E. coli TESEC Mtb Alr [3]; [14])	growth (E. coli TESEC Mtb Alr [3]; [15])	growth [4]
CCOC(=O)c1cncn1[C@H](C)c1ccccc1 [Etomidate]	0.202 ± 0.0032	0.244 ± 0.0088	0.275 ± 0.013	0.214 ± 0.03	0.181 ± 0.01	0.14 ± 0.0078	0.43 ± 0.029	0.378 ± 0.076	0.225 ± 0.019	0.228 ± 0.013	0.41 ± 0.0073	0.341 ± 0.0035	–
CN(C)[C@@H]1C(=O)C(C(N)=O)=C(O)[C@@]2(O)C(=O)C3=C(O)c4c(O)cccc4[C@@](C)(O)[C@H]3[C@H](O)[C@@H]12 [Oxytetracycline dihydrate]	0.0451 ± 0.0028	0.0424 ± 0.00089	0.0418 ± 0.00081	0.044 ± 0.0021	0.0421 ± 0.0003	0.04303 ± 0.00012	0.0563 ± 0.0015	0.0587 ± 0.0032	0.0531 ± 0.00076	0.0536 ± 0.0012	0.0627 ± 0.0022	0.0555 ± 0.003	–
O=[N+]([O-])O[C@H]1CO[C@H]2[C@@H]1OC[C@H]2O[N+](=O)[O-] [Isosorbide dinitrate]	0.243 ± 0.013	0.32 ± 0.014	0.263 ± 0.0089	0.217 ± 0.025	0.185 ± 0.0031	0.159 ± 0.0026	0.476 ± 0.013	0.419 ± 0.07	0.213 ± 0.012	0.27 ± 0.03	0.4084 ± 0.0022	0.343 ± 0.014	–
Oc1ccc2c3c1O[C@H]1[C@@H](O)CC[C@@]4(O)[C@@H](C2)N(CC2CCC2)CC[C@]314 [Nalbuphine hydrochloride]	0.233 ± 0.0039	0.262 ± 0.028	0.2664 ± 0.0015	0.183 ± 0.024	0.1753 ± 0.0013	0.135 ± 0.0094	0.381 ± 0.095	0.453 ± 0.036	0.195 ± 0.011	0.214 ± 0.029	0.4293 ± 0.0018	0.351 ± 0.015	–
CCC1(C)CC(=O)NC(=O)C1 [Bemegride]	0.237 ± 0.0029	0.299 ± 0.023	0.253 ± 0.00095	0.227 ± 0.039	0.191 ± 0.0055	0.135 ± 0.0098	0.318 ± 0.043	0.46 ± 0.0049	0.2 ± 0.0046	0.23 ± 0.013	0.4 ± 0.019	0.363 ± 0.02	–
C[C@]12CC[C@H](O)C[C@@H]1CC[C@@H]1[C@@H]2CC[C@]2(C)C(=O)CC[C@@H]12 [Epiandrosterone]	0.126 ± 0.0063	0.12 ± 0.0055	0.107 ± 0.0061	0.0943 ± 0.0019	0.0694 ± 0.0019	0.0859 ± 0.0011	0.0929 ± 0.015	0.168 ± 0.018	0.152 ± 0.021	0.136 ± 0.006	0.353 ± 0.043	0.109 ± 0.0099	–
Cc1cccc(C)c1NC1=NCCCS1 [Xylazine]	0.236 ± 0.0094	0.284 ± 0.0052	0.247 ± 0.0072	0.208 ± 0.029	0.169 ± 0.0055	0.137 ± 0.006	0.298 ± 0.051	0.34 ± 0.11	0.209 ± 0.016	0.226 ± 0.022	0.424 ± 0.0078	0.352 ± 0.023	–
c1ccc2c(c1)Nc1ccccc1S2 [Phenothiazine]	0.157 ± 0.0061	0.215 ± 0.0099	0.265 ± 0.011	0.209 ± 0.015	0.198 ± 0.013	0.201 ± 0.0046	0.377 ± 0.076	0.177 ± 0.014	0.209 ± 0.034	0.236 ± 0.03	0.415 ± 0.0099	0.344 ± 0.021	–
CCC(=O)O[C@@](Cc1ccccc1)(c1ccccc1)[C@@H](C)CN(C)C [Levopropoxyphene napsylate]	0.178 ± 0.0045	0.249 ± 0.005	0.283 ± 0.012	0.176 ± 0.014	0.1558 ± 0.001	0.15 ± 0.0048	0.169 ± 0.019	0.388 ± 0.047	0.175 ± 0.026	0.205 ± 0.011	0.4145 ± 0.0027	0.323 ± 0.013	–
O=C(CCCN1CCC2(CC1)C(=O)NCN2c1ccccc1)c1ccc(F)cc1 [Spiperone]	0.214 ± 0.0064	0.273 ± 0.019	0.276 ± 0.011	0.1711 ± 0.0014	0.169 ± 0.0073	0.149 ± 0.0039	0.274 ± 0.066	0.43 ± 0.042	0.188 ± 0.013	0.218 ± 0.038	0.409 ± 0.0039	0.354 ± 0.027	–
CN1[C@@H]2CC[C@H]1C[C@@H](OC1c3ccccc3CCc3ccccc31)C2 [Deptropine citrate]	0.046 ± 0.0008	0.041 ± 0.0014	0.03993 ± 0.00025	0.043 ± 0.001	0.0411 ± 0.0015	0.04267 ± 0.00021	0.0939 ± 0.05	0.0858 ± 0.012	0.0744 ± 0.011	0.069 ± 0.01	0.392 ± 0.0043	0.0701 ± 0.03	–
CNC(C)(C)Cc1ccccc1 [Mephentermine hemisulfate]	0.247 ± 0.0094	0.303 ± 0.018	0.274 ± 0.0032	0.224 ± 0.012	0.193 ± 0.0098	0.138 ± 0.0038	0.273 ± 0.036	0.433 ± 0.033	0.208 ± 0.012	0.221 ± 0.0061	0.402 ± 0.0066	0.381 ± 0.03	–
CC(C)(N)Cc1ccccc1 [Phentermine hydrochloride]	0.232 ± 0.0076	0.288 ± 0.017	0.273 ± 0.0063	0.199 ± 0.033	0.193 ± 0.0084	0.138 ± 0.0031	0.318 ± 0.043	0.297 ± 0.017	0.206 ± 0.021	0.233 ± 0.014	0.413 ± 0.014	0.36 ± 0.0095	–
C[C@]12CC[C@H]3[C@@H](CCC4=CC(=O)CC[C@@H]43)[C@@H]1CC[C@@H]2O [Nandrolone]	0.154 ± 0.0082	–	–	–	–	–	0.106 ± 0.0027	0.267 ± 0.1	0.1471 ± 0.0014	0.159 ± 0.0037	0.408 ± 0.0099	0.211 ± 0.0078	0.423 ± 0.015
NCC(O)c1ccc(O)cc1 (racemic) [(+,-)-Octopamine hydrochloride]	0.258 ± 0.0024	0.325 ± 0.02	0.268 ± 0.011	0.194 ± 0.012	0.179 ± 0.0096	0.162 ± 0.0021	0.483 ± 0.015	0.45 ± 0.018	–	–	0.408 ± 0.015	0.337 ± 0.014	–
COc1ccc(OC)c(C(O)C(C)N)c1 (stereo not drawn) [Methoxamine hydrochloride]	0.241 ± 0.0052	–	–	–	–	–	0.272 ± 0.074	0.409 ± 0.021	0.223 ± 0.033	0.222 ± 0.028	0.413 ± 0.011	0.334 ± 0.023	–
CO[C@]12C[C@@H](COC(=O)c3cncc(Br)c3)CN(C)[C@@H]1Cc1cn(C)c3cccc2c13 [Nicergoline]	0.174 ± 0.0043	0.184 ± 0.0071	0.194 ± 0.0054	0.223 ± 0.0047	0.102 ± 0.0052	0.184 ± 0.0056	0.221 ± 0.021	0.279 ± 0.056	–	–	0.416 ± 0.005	0.268 ± 0.015	–
CN(C)[C@@H]1C(=O)C(C(N)=O)=C(O)[C@@]2(O)C(=O)C3=C(O)c4c(O)cccc4[C@@](C)(O)[C@H]3C[C@@H]12 [Tetracycline hydrochloride]	0.0422 ± 0.00046	–	–	–	–	–	0.0539 ± 0.0012	0.0592 ± 0.0072	0.0495 ± 0.0014	0.0516 ± 0.0028	0.0567 ± 0.0019	0.0604 ± 0.0025	–
CC(C)C[C@H](CN)CC(=O)O [Pregabalin]	0.239 ± 0.015	0.291 ± 0.0063	0.273 ± 0.013	0.178 ± 0.022	0.223 ± 0.015	0.134 ± 0.0081	0.28 ± 0.062	0.406 ± 0.038	–	–	0.41 ± 0.01	0.306 ± 0.013	–
CC(=O)OCC(=O)[C@H]1CC[C@H]2[C@@H]3CC[C@H]4C[C@H](O)CC[C@]4(C)[C@H]3C(=O)C[C@]12C [Alfadolone acetate]	0.15 ± 0.0034	–	–	–	–	–	0.289 ± 0.075	0.19 ± 0.0093	–	–	0.395 ± 0.007	0.257 ± 0.0074	–
NC(=O)CN1CCCC1=O [Piracetam]	0.245 ± 0.0091	0.299 ± 0.0073	0.27 ± 0.0054	0.224 ± 0.034	0.184 ± 0.0072	0.15 ± 0.0043	0.302 ± 0.06	0.325 ± 0.092	–	–	0.415 ± 0.011	0.346 ± 0.018	–
C[C@]12CC[C@H](O)C[C@H]1CC[C@@H]1[C@@H]2CC[C@]2(C)[C@@H](C3=CC(=O)OC3)CC[C@]12O [Digitoxigenin]	0.147 ± 0.0028	–	–	–	–	–	0.154 ± 0.0042	0.289 ± 0.096	–	–	0.41 ± 0.0093	0.227 ± 0.01	–
NCC(CC(=O)O)c1ccc(Cl)cc1 (racemic) [Baclofen (R,S)]	0.248 ± 0.011	–	–	–	–	–	0.392 ± 0.032	0.422 ± 0.029	–	–	0.408 ± 0.0092	0.361 ± 0.026	–
